According to PubChem BioAssay AID1894 (NMMLSC, 2009):
The campaign covered roughly 5,900 compounds. About 100 (1.7%) were called active. The entries come from a sample that favours actives as a whole. Values without a mark were called inactive.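 How the source made its calls: active means binding response below 72% of control, or above a set upper limit, though filed actives all read lower; inactive means the rest.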

Molecular target: Mitogen-activated protein kinase kinase kinase 3 (Homo sapiens) (UniProt Q99759)
Assay: MEKK3 wild-type PB1 binding to MEK5, inhibitors, confirmation, biochemical, bead multiplex flow cytometry, single concentration, wildtype (AID 1894);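 further: 100% = DMSO only wells and 0% = binding blocked by excess unlabeled MEK5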
Conditions: Alexa488-MEK5 binding to MEKK3, at 10 µM, hits give low values

Chain of Mitogen-activated protein kinase kinase kinase 3 (Homo sapiens) (Q99759 whole entry, looked up): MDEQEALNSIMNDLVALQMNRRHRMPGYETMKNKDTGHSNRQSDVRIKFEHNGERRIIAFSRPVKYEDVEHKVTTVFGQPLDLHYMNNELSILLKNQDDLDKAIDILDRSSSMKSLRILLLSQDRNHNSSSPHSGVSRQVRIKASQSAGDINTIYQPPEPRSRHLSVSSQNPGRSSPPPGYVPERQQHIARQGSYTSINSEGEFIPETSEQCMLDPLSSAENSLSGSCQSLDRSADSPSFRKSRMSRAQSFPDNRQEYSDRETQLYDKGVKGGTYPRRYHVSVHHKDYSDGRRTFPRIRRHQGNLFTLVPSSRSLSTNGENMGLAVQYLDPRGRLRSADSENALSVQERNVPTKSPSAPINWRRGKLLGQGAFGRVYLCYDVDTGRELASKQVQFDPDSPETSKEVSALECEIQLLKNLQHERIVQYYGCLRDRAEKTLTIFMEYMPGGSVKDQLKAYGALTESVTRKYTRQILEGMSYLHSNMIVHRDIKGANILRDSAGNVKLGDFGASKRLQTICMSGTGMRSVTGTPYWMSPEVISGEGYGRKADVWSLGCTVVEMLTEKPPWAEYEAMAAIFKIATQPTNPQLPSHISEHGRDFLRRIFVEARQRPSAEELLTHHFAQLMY

SMILES	binding response (% of control)
COC(=O)c1cc(NC(=O)c2cc(C(C)(C)C)nn2Cc2cccc(C)c2)ccc1N1CCOCC1	99%
O=C(Nc1ccn(Cc2ccccc2)n1)c1cccc(F)c1	100%
Cc1cn(COC/C=C/c2ccccc2)c(=O)[nH]c1=O	105%
CC(C)c1ccc(C(=O)NCCCc2ccccc2)cc1	98%
Cc1c(-c2ccccc2)cn2c1-c1ccc(C)n1CC2	93%
Cn1c(=NC(=O)CSCC(=O)N2CCOCC2)sc2ccccc21	86%
COc1cccc(NC(=S)NCCCN2CCOCC2)c1	106%
COc1ccc(CCNC(=O)CSc2nnc3ccc(-c4ccncc4)nn23)cc1	105%
Cc1ccc(N2C(=O)CC(N3CCSCC3)C2=O)c(C)c1 (centres undefined)	102%
O=C1NCC(=O)N(Cc2ccccc2)/C1=C/c1ccccc1	91%
COc1ccccc1N=C(C)C1=C(O)COC1=O	102%
CCOC(=O)N1CCN(CC(=O)n2c(C)c(C)c3ccccc32)CC1	97%
CC(C)(C)NC(=O)c1cccc(NC(=O)Cc2ccc(Br)cc2)c1	101%
CCN1CCN(c2ccc(S(=O)(=O)N3CCCCC3)cc2NC(=O)Cc2c(Cl)cccc2Cl)CC1	104%
CCOC(=O)CN(C)S(=O)(=O)c1ccc(-c2cc(C(=O)OC)sc2C(F)(F)F)cc1	103%
Cc1ccc(S(=O)(=O)NC(=O)N2CCCC(C)(C)C2)cc1	98%
CC(C)C(=O)N1c2ccccc2NC2=C(C(=O)CCC2)C1c1ccc(N(C)C)cc1 (centres undefined)	106%
COc1cccc(OCC(=O)NNC(=O)c2cnccn2)c1	101%
C#CCOCCOCCOCCNc1nc(N2CCN(C(=O)C([C@@H](C)CC)n3cc(C(N)COC(=O)C(F)(F)F)nn3)CC2)nc(N2CCN(C(=O)[C@H](CCCCN)n3cc(C(N)CC(C)C)nn3)CC2)n1 (some centres undefined)	106%
CCn1cc(CN2CCC(C(=O)Nc3cccc(-c4cccc(Cl)c4)c3)CC2)cn1	116%
Cn1c2ccccc2c(=O)c2c(=O)n(Cc3ccco3)c(COc3ccccc3)nc21	100%
CCOc1nnc(C)c2c(C)n(-c3cccc(Cl)c3)nc12	91%

SMILES	binding response (% of control)
C#CCOCCOCCOCCNc1nc(N2CCN(C(=O)[C@H](CCCCN)n3cc([C@@H](N)C(C)CC)nn3)CC2)nc(N2CCN(C(=O)[C@H](Cc3ccc(O)cc3)n3cc([C@@H](N)C(C)CC)nn3)CC2)n1 (some centres undefined)	109%
CC1(C)OC(=O)N2CCc3ccccc3C21C (centres undefined)	104%
CCC(=C/c1sc2ccc3ccccc3c2[n+]1C)/C=C1\Sc2ccc3ccccc3c2N1C	29% (active)
O=C(NCc1ccccc1Cl)NC(=O)c1csc([N+](=O)[O-])c1	103%
COC(=O)c1c(NC(=O)COC(=O)[C@@H](NS(=O)(=O)c2ccccc2)C(C)C)sc2c1CCC2	102%
CCO[C@H]1OC(C(=O)N2CCOCC2)=C[C@@H](c2ccc3c(c2)OCO3)[C@@H]1CCCO	104%
CN(C)CCCN(C(=O)COc1ccccc1)c1nc2c(Cl)cccc2s1	108%
Cc1ccc(S(=O)(=O)/N=S(\C)C(C)C)cc1 (centres undefined)	101%
N#C/C(=C\C1=C(N2CCOCC2)C(=C\c2ccccc2)/CC1)C(=O)Nc1ccccc1F	27% (active)
CCN(CC)C(=O)CC(c1ccc2c(c1)OCO2)c1c(OC)cc(OC)c2c(-c3ccccc3)cc(=O)oc12 (centres undefined)	103%
COc1cc(NC(=S)NCc2ccco2)c(OC)cc1Cl	104%
O=C(OCC1O[C@@H](OC(=O)c2cc(O)c(O)c(O)c2)[C@@H](OC(=O)c2cc(O)c(O)c(O)c2)[C@@H](OC(=O)c2cc(O)c(O)c(O)c2)[C@@H]1OC(=O)c1cc(O)c(O)c(O)c1)c1cc(O)c(O)c(O)c1 (some centres undefined)	1% (active)
O=C1C=CC(=O)N1c1ccc(N2CCCCC2)cc1	100%
CCOc1ccc(S(=O)(=O)N(CC(=O)O)c2ccccc2)cc1	106%
N/C(=N\OS(=O)(=O)c1cccc([N+](=O)[O-])c1)c1ccncc1	104%
O=C(NCCCN1CCCCCC1)c1ccc(N2CCCC2=O)cc1	110%
COc1ccc(C2CC(c3cccs3)=NN2c2nc(C)c(C(C)=O)s2)cc1OC (centres undefined)	97%
COc1cc(C)nc(N2CCCC(C(=O)NCC(C)C)C2)n1 (centres undefined)	96%
COc1ccc(CCn2c(NN=C3CCCC3)nc3c2c(=O)[nH]c(=O)n3C)cc1	106%
CNC(C)C#Cc1ccc2sc3cc(OC)c(OC)cc3c(=O)c2c1 (centres undefined)	104%
CCN(CC)CCOCCOc1ccc(Cl)c2ccccc12	107%
O=C(Cc1cccc2ccccc12)Nc1ccc2oc(-c3ccccc3)nc2c1	102%
